From PubChem BioAssay AID725 (NMMLSC, 2007)
Hit rate of the full screen: of about 1,300 compounds, fewer than 10 were called active. The rule behind the calls is not given here. Not all results are given here.

Target: N-formyl peptide receptor 2 (Homo sapiens) (UniProt P25090)
Experiment: FPRL1 fluorescent ligand binding inhibitors, primary screen, selectivity assay for FPR ligand SAR project, cell-based, flow cytometry, HTS counterscreen (AID 725)
Details: FPRL1-expressing cells, stronger effect = higher value, concentration not given here

Chain of N-formyl peptide receptor 2 (Homo sapiens) (P25090 whole entry, looked up): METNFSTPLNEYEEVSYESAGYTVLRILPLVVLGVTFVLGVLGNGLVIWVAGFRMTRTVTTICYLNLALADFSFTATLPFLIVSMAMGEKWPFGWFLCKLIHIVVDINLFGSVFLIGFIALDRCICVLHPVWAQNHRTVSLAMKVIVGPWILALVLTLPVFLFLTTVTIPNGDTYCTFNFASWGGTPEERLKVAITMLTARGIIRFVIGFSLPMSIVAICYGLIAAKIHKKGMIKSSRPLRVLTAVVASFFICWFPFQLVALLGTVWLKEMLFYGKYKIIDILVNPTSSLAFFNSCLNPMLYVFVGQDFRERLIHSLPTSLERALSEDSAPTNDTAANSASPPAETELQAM

Row | Compound | inhibition
1 | CCOC(=O)c1cnn2c(=O)c3c(n(CC)c12)CCN(Cc1ccc(OC)cc1)C3 | 1.3% (inactive)
2 | Cc1ccc(C2/C(=C(\O)c3ccc(Cl)cc3)C(=O)C(=O)N2CCN2CCOCC2)cc1 (centres undefined) | 0.3% (inactive)
3 | CCOC(=O)c1cc(C(C)C)sc1NC(=O)CCCC(=O)O | -4.7% (inactive)
4 | CN(C)CCCN1C(=O)C(O)=C(C(=O)c2ccco2)C1c1ccccc1 (centres undefined) | 9.4% (inactive)
5 | Cc1ccc(/C(O)=C2/C(=O)C(=O)NC2c2ccc3c(c2)OCO3)cc1 (centres undefined) | 1.1% (inactive)
6 | CCOC(=O)C1NN=C(C(=O)c2ccc(OC)cc2)C1c1ccccc1 (centres undefined) | 3.5% (inactive)
7 | O=C1C(=O)N(c2cccc(C(F)(F)F)c2)C(c2ccccc2[N+](=O)[O-])/C1=C(\O)c1ccccc1 (centres undefined) | -1.4% (inactive)
8 | COc1ccc(C2C(C(=O)c3cccs3)=C(O)C(=O)N2Cc2cccnc2)cc1OC (centres undefined) | -3.8% (inactive)
9 | COc1ccc(C2C(C(=O)c3ccc(C)o3)=C(O)C(=O)N2Cc2cccnc2)cc1OC (centres undefined) | 2.3% (inactive)
10 | CCN(CC)C(=O)c1c(NC(=O)c2cccc(C)c2)sc2c1CCCCC2 | 0.5% (inactive)
11 | O=C(Oc1ccc2c(=O)c(Oc3ccccc3Br)c(C(F)(F)F)oc2c1)c1cccs1 | -1.4% (inactive)
12 | CCCOc1ccc(/C(O)=C2\C(=O)C(=O)N(CCN3CCOCC3)C2c2ccc(C(C)C)cc2)cc1C (centres undefined) | -8.4% (inactive)
13 | CCc1cc2c(=O)c(-c3nc4ccccc4s3)c(C)oc2c(CN2CCCCC2)c1O | -7.2% (inactive)
14 | COc1ccc(OC)c(C2/C(=C(\O)c3ccccc3)C(=O)C(=O)N2CCC(=O)O)c1 (centres undefined) | -4.7% (inactive)
15 | COc1ccccc1C1CC(=O)NC2=C1C(=O)CC(c1ccccc1Cl)C2 (centres undefined) | 0.3% (inactive)
16 | Cc1cccc(C(=O)N(Cc2ccco2)Cc2ccccc2F)c1 | 14.7% (inactive)
17 | CC(C)c1ccc(C2/C(=C(\O)c3ccccc3)C(=O)C(=O)N2CCC(=O)O)cc1 (centres undefined) | 7.3% (inactive)
18 | Cc1ccc(Oc2c(C(F)(F)F)oc3c(CN4CCC(C)CC4)c(O)ccc3c2=O)cc1 | -2.8% (inactive)
19 | CCOC(=O)C(CC)Oc1ccc2c(=O)c(-c3ccc(OC)c(OC)c3)c(C(F)(F)F)oc2c1 (centres undefined) | 7.8% (inactive)
20 | COc1ccc(N2C(=O)CSC2c2ccc(C(C)C)cc2)cc1 (centres undefined) | 4.8% (inactive)
21 | CCN1C(=O)C(=C2CCCC2)N(CC)C1=O | 8% (inactive)
22 | COc1ccccc1C(CC(=O)NCc1cccs1)n1cccc1 (centres undefined) | 12% (inactive)
23 | Cc1ccc(C2/C(=C(\O)c3ccccc3)C(=O)C(=O)N2CCN2CCNCC2)cc1 (centres undefined) | 7.6% (inactive)

Row | Compound | inhibition
24 | O=C(Nc1cccc(C(=O)N(Cc2ccccc2)Cc2ccccc2)c1)[C@@H]1[C@H]2C[C@H]3[C@@H]1C(=O)O[C@H]3C2 | 3.8% (inactive)
25 | CC(C)c1ccc(C2/C(=C(\O)c3ccccc3)C(=O)C(=O)N2c2nc3ccccc3s2)cc1 (centres undefined) | 0% (inactive)
26 | Cc1cccc(C(CC(=O)O)NS(=O)(=O)c2ccc(C)cc2C)c1 (centres undefined) | -12.7% (inactive)
27 | CC(C)OC(=O)c1c(NC(=O)C2CCCC2)sc2c1CCCC2 | -0.2% (inactive)
28 | O=C(c1ccccc1F)N1c2ncnn2C2(CCCCC2)[C@@H]2CCCC[C@@H]21 | 2.4% (inactive)
29 | Cc1cc(=O)n2[nH]cc(C(=O)O)c2n1 | -16.5% (inactive)
30 | COc1ccccc1-c1c(C)oc2c(CN3CCCCC3C)c(O)ccc2c1=O (centres undefined) | -3.9% (inactive)
31 | C=CCOc1ccccc1/C=C1/C(=O)NN(c2ccc(C)c(Cl)c2)C1=O | -5.7% (inactive)
32 | CCN(CC)Cc1c(O)ccc2c(=O)c(-c3ccc(OC)c(OC)c3)c(C(F)(F)F)oc12 | -8.6% (inactive)
33 | CC(C)c1ccc(C2/C(=C(\O)c3ccc(F)cc3)C(=O)C(=O)N2CCN2CCOCC2)cc1 (centres undefined) | 5.6% (inactive)
34 | CC(C)c1ccc(CN(Cc2ccco2)C(=O)c2ccc(F)cc2)cc1 | -3.3% (inactive)
35 | Cc1ccc(S(=O)(=O)NC(CC(=O)O)c2cccc(Cl)c2)c(C)c1 (centres undefined) | -6.5% (inactive)
36 | O=C1O[C@@H]2C[C@H]3C[C@@H]2[C@@H]1[C@H]3C(=O)N1CCc2ccccc21 | -14.7% (inactive)
37 | CCOC(=O)C1=C(C)N(c2ccc(C)cc2)C(=O)/C1=C\c1ccccc1OC | -4.9% (inactive)
38 | CCOC(=O)c1c(NC(=O)c2ccc(Cl)cc2)sc2c1CCC(C)C2 (centres undefined) | -4.7% (inactive)
39 | CCCCn1c(=O)c2c(nc3n2CCN3Cc2ccco2)n(C)c1=O | -0.5% (inactive)
40 | CCOc1ccc(/C(O)=C2\C(=O)C(=O)N(c3nnc(C)s3)C2c2ccc(Br)cc2)cc1 (centres undefined) | 1.9% (inactive)
41 | CC1CCN(Cn2nc(-c3ccco3)n(-c3ccccc3)c2=S)CC1 | 6.9% (inactive)
42 | O=C(c1ccc(Br)cc1)N(Cc1ccco1)Cc1ccccc1F | 27.5% (inactive)
43 | CCn1c2c(c(=O)n3ncc(C(=O)O)c13)CN(Cc1ccccc1)CC2 | 9.1% (inactive)
44 | CCN(C(=O)c1noc2c1CC(C)CC2)c1cccc(C)c1 (centres undefined) | -9.6% (inactive)
45 | O=C1C(=O)N(CCCN2CCOCC2)C(c2cccc(Br)c2)/C1=C(\O)c1ccccc1 (centres undefined) | 5.8% (inactive)
46 | O=C1C(=O)N(CCN2CCOCC2)C(c2ccco2)/C1=C(\O)c1ccc(F)cc1 (centres undefined) | 5.5% (inactive)

Row | Compound | inhibition
47 | CN1C(=O)c2ccccc2C(C(=O)N2CCCC2)C1c1cccs1 (centres undefined) | -3% (inactive)
48 | O=C1C(=O)N(c2ccc(Br)cc2)C(c2ccc(Br)cc2)/C1=C(/O)c1ccccc1 (centres undefined) | 0.2% (inactive)
49 | COC(=O)c1c(NC(=O)c2cc(OC)c(OC)c(OC)c2)sc(C)c1C | -10.3% (inactive)
50 | COc1ccc(C2C(C(=O)c3ccco3)=C(O)C(=O)N2c2nnc(C)s2)cc1OC (centres undefined) | 1.1% (inactive)
51 | O=C1C(=O)N(CCCN2CCOCC2)C(c2ccc(Cl)cc2)/C1=C(\O)c1ccccc1 (centres undefined) | 6.2% (inactive)
52 | CCCCn1c(=O)c2oc3ccccc3c2n(Cc2cccc(C)c2)c1=O | -15.7% (inactive)
53 | O=C1C(=O)N(c2nncs2)C(c2cccs2)/C1=C(/O)c1ccc(F)cc1 (centres undefined) | -5.3% (inactive)
54 | CCOC(=O)c1c(NC(=O)c2ccccc2Cl)sc2c1CCC2 | 0% (inactive)
55 | C=CCN1C(=O)C2C(c3ccccc3)C=CC(c3ccccc3)C2C1=O (centres undefined) | -6.2% (inactive)
56 | CCC(=O)N1c2ccccc2CC1C(=O)N1CCN(CC)CC1 (centres undefined) | 5.1% (inactive)
57 | COc1ccc(C2/C(=C(\O)c3ccc(C)cc3)C(=O)C(=O)N2CCN2CCOCC2)c(OC)c1 (centres undefined) | -7% (inactive)
58 | CN(C)c1ccc(C2C(C(=O)c3ccco3)=C(O)C(=O)N2CC2CCCO2)cc1 (centres undefined) | -0.8% (inactive)
59 | Cc1ccc(F)cc1N1C(=O)CSC1c1ccc(Br)cc1 (centres undefined) | 1.5% (inactive)
60 | CCc1c(C)sc(NC(=O)C2C3C=CC(C3)C2C(=O)O)c1C(=O)OC(C)C (centres undefined) | -6% (inactive)
61 | CCOC(=O)c1c(NC(=O)c2csc3c2CCCC3)sc2c1CCCC2 | -7% (inactive)
62 | NC(=O)c1c(NC(=O)C2C3C=CC(C3)C2C(=O)O)sc2c1CCCCC2 (centres undefined) | 7.3% (inactive)
63 | Cc1onc(-c2c(Cl)cccc2Cl)c1C(=O)N1CCCCCC1 | -6.1% (inactive)
64 | Cc1cc(C)n(Cc2c(C(=O)N3CCC(C)CC3)noc2C)n1 | 18.2% (inactive)
65 | CCOC(=O)c1c(NC(=O)c2ccccc2)sc2c1CCC(C)C2 (centres undefined) | -3.5% (inactive)
66 | Cc1cc(C)nc(/N=C(/NC(=O)c2ccccc2)Nc2cccc(Cl)c2)n1 | -4.7% (inactive)
67 | O=C1C(=O)N(Cc2cccnc2)C(c2cccc(Br)c2)/C1=C(\O)c1ccccc1 (centres undefined) | 4.9% (inactive)
68 | CCOC(=O)c1c(NC(=O)c2ccc(OC)cc2)sc(C)c1C | -3.8% (inactive)
69 | COc1cc(C)nc(N(CCC(C)C)S(=O)(=O)c2ccc(C)cc2)n1 | -7.7% (inactive)

Row | Compound | inhibition
70 | CCOC(=O)c1c(NC(=O)c2ccccc2OCC)sc2c1CCCC2 | -11.3% (inactive)
71 | Cc1ccc(C2/C(=C(\O)c3ccc(F)cc3)C(=O)C(=O)N2CCN2CCOCC2)o1 (centres undefined) | 5.6% (inactive)
72 | COc1ccc(C2SCC(=O)N2c2ccccc2)cc1 (centres undefined) | 0% (inactive)
73 | CCOC(=O)c1c(NC(=O)c2cccs2)sc2c1CCC(C(C)(C)C)C2 (centres undefined) | -4.5% (inactive)
74 | COc1ccccc1C1SCCN1S(=O)(=O)c1ccc(F)cc1 (centres undefined) | 11.3% (inactive)
75 | CCOC(=O)N1CCC(c2cc(=O)n3[nH]cc(C(=O)Nc4ccc(OCC)cc4)c3n2)CC1 | -5.2% (inactive)
76 | COc1ccc(OC)c(C(=O)CC2(O)C(=O)N(C)c3ccccc32)c1 (centres undefined) | 1.1% (inactive)
77 | COc1ccc(C2C(C(=O)c3cc4ccccc4o3)=C(O)C(=O)N2c2nccs2)cc1 (centres undefined) | 1% (inactive)
78 | COC(=O)c1c(NC(=O)c2cncc(Br)c2)sc2c1CCCC2 | -1.3% (inactive)
79 | CCCOc1ccc(C2C(C(=O)c3cc4ccccc4o3)=C(O)C(=O)N2CCN(C)C)cc1 (centres undefined) | -0.2% (inactive)
80 | O=C(CSc1nnc(-c2ccco2)o1)c1cccc2ccccc12 | -5.2% (inactive)
81 | COC(=O)c1c[nH]n2c(=O)c(C(C)C)c(C)nc12 | -13.8% (inactive)
82 | COC(=O)c1c(NC(=O)c2cccs2)sc(C)c1C | 1.5% (inactive)
83 | O=C(C(Cc1ccccc1)N1Cc2ccccc2C1=O)N1CCOCC1 (centres undefined) | -13.3% (inactive)
84 | COc1cc(C2C(C(=O)c3cc4ccccc4o3)=C(O)C(=O)N2CCN(C)C)ccc1O (centres undefined) | -0.3% (inactive)
85 | Cc1nnc(N2C(=O)C(=O)/C(=C(/O)c3ccccc3)C2c2ccc(Cl)cc2)s1 (centres undefined) | -5% (inactive)
86 | CC(C)n1c(=O)c2oc3ccccc3c2n(Cc2ccccc2F)c1=O | 11.7% (inactive)
87 | CCOc1ccc(C2/C(=C(/O)c3ccccc3)C(=O)C(=O)N2CC(C)O)cc1 (centres undefined) | -1.6% (inactive)
88 | CCCCn1c(=O)c2oc3ccccc3c2n(Cc2ccccc2F)c1=O | -2.7% (inactive)
89 | O=C1C(=O)N(Cc2cccnc2)C(c2ccc(F)cc2)/C1=C(\O)c1ccccc1 (centres undefined) | 6.7% (inactive)
